In PubChem BioAssay AID1963822 (ICCB-Longwood Screening Facility, Harvard Medical School, 2024):
Screen size: about 55,000 compounds; about 90 (0.2%) were called active. The sample holds actives, similar compounds and a random draw of the others, so the mix is not that of the screen. The rule behind the calls is not given here.

Assay: growth inhibitors of anaerobic choline-fed gram-negatives, minimal medium, absorbance (AID 1963822)
Details: Gram-negative bacterium anaerobic choline minimal medium
[1] = measured here: choline growth z-score, timepoint 1, stronger effect = lower value

SMILES	z-score (stronger effect = lower value)	z-score [1]
O=C1Nc2ccccc2Oc2cc(Cl)c(S(=O)(=O)N3CCCC3)cc21	1.05 (inactive)	-0.01
Cc1nc(-c2csc(S(=O)(=O)N3CCCC(C(=O)N4CCCCC4)C3)c2)no1 (stereo not drawn)	0.63 (inactive)	-0.32
CC1CCN(CCCNC(=O)Cc2ccc(NC(=O)N3CCSc4ncccc43)cc2)CC1	1.04 (inactive)	0.79
Cn1cc(CN2CCC(C(=O)N3CCCC3)CC2)c2cc(Cl)ccc21	-1.08 (inactive)	-0.88
O=C1CN(C(=O)CSc2ccc(Cl)cc2)c2ccccc2N1	-2.07 (inactive)	-0.23
CCCCC(=O)Nc1cc(N2CCn3c(nc4ccccc43)C2)ccc1C	-0.54 (inactive)	0.09
CCOc1ccc(NC(=O)Nc2ccc(Cn3cnc(-c4nc(-c5ccc(Cl)cc5)no4)c3)cc2)cc1	0.25 (inactive)	0.58
COc1ccc(NC(=O)C2CCN(C(=O)c3ccc(-c4noc(C)n4)cc3)CC2)cc1OC	0.58 (inactive)	-0.71
CCN(CCCNC(=O)C1CCCN(C(=O)c2cccc(Cl)c2)C1)c1ccccc1 (stereo not drawn)	-1 (inactive)	-1.29
Cc1cc(C)c2nc(C)cc(C(=O)NC3CC3)c2c1	1.05 (inactive)	0.53
CCc1ccc(-c2ccc(=O)[nH]n2)cc1S(=O)(=O)N1CCOCC1	-0.21 (inactive)	-0.65
C=CCSc1n[nH]c(NC(C)=O)n1	0.76 (inactive)	0.64
COc1cc(OC)cc(N2C=C(C#N)S(=O)(=O)c3cc(F)ccc32)c1	0.71 (inactive)	0.22
O=S(=O)(c1ccccc1F)N1CCN(c2ncnc3c2nnn3-c2ccccc2)CC1	1.03 (inactive)	0.86
Cc1ccc(-c2cc(C(=O)N3CCN(C)CC3)no2)cc1C	-2.15 (inactive)	-1.67
COc1ccc2nc(-n3nc(C)c4c3NC(=O)CC4c3cc(Br)ccc3OC)sc2c1 (stereo not drawn)	-0.06 (inactive)	0.15
CC(C)C(=O)N1CCN(c2ccc(Nc3c4c(nc5nc(-c6ccccc6)nn35)CCCC4)cc2)CC1	-0.12 (inactive)	0.82
COc1cccc(CSc2nc3c(-c4ccccc4)c[nH]c3c(=O)[nH]2)c1	0.44 (inactive)	-0.28
Cn1c(=O)n(C)c2cc(CNCC(O)c3ccccc3)ccc21 (stereo not drawn)	-0.37 (inactive)	-0.32
O=C(NC1CC1)C1CCCN(c2ccc3cc(S(=O)(=O)N4CCCCC4)ccc3n2)C1 (stereo not drawn)	-0.89 (inactive)	-0.76
CC(C)NC(=O)N1CCCC(c2cccc(C(=O)NCc3ccc(Cl)cc3)c2)C1 (stereo not drawn)	0.72 (inactive)	0.1
COC(=O)c1cc(S(=O)(=O)N2CCCC2C(=O)N2CCc3ccccc32)cn1C (stereo not drawn)	-0.38 (inactive)	-0.18
CCCC[C@H](C)C[C@H](O)/C=C/[C@@H]1[C@@H](CCCCCCC(=O)O)[C@@H](O)C[C@H]1O	0.5 (inactive)	-0.78
O=C(Nc1ccc2c(c1)OCCO2)c1cccc(Oc2ccnc(-c3ccc(F)cc3)n2)c1	-0.1 (inactive)	0.77
Cc1ccc(-n2cc(C(=O)O)c3ccccc3c2=O)cc1	1.03 (inactive)	0.91
CCc1nc2ccccc2c(=O)n1Cc1noc(CN2C(=O)COc3ccccc32)n1	0.03 (inactive)	0.5
CCOC(=O)C1CCCN(C(=O)Cn2c(=O)c3ccccc3n3c(=S)sc(-c4ccccc4)c23)C1 (stereo not drawn)	0.91 (inactive)	0.36

SMILES	z-score (stronger effect = lower value)	z-score [1]
CCCn1c(=O)c2ccccc2n2c(=O)n(CC(=O)c3ccc(C)cc3C)nc12	-0.82 (inactive)	-0.89
COc1cccc(-c2nn(Cc3ccc(C)cc3)c(=O)c3noc(C)c23)c1	1.18 (inactive)	-0.21
O=C(Nc1ccc(Br)cc1F)N1CCN(c2cc(-c3ccccc3)ncn2)CC1	-1.08 (inactive)	-1.03
CCCCC/C=C\C/C=C\CCCCCCCCCC(=O)O	-3.44 (active)	-3.23
CC(=O)Nc1ccc(S(=O)(=O)N2CCN(Cc3nc4cccnc4n3-c3ccc(C)cc3)CC2)cc1	0.91 (inactive)	-0.17
COc1ccc(-c2cc(Oc3cccc(C(=O)NC4CCCCC4)c3)ncn2)cc1	1.55 (inactive)	1.41
O=C(Cc1csc(NC(=O)Nc2ccc(Cl)cc2)n1)Nc1cccc(Cl)c1	-2.04 (active)	-1.2
CCCCC[C@@](C)(O)/C=C/[C@H]1C=CC(=O)[C@@H]1C/C=C\CCCC(=O)O	-0.26 (inactive)	0.66
COc1cc2[nH]c(=O)n(CCCC(=O)NCCCN3CCN(c4cccc(Cl)c4)CC3)c(=O)c2cc1OC	-0.27 (inactive)	0.11
COc1ccc(OC)c(CNC(=O)C2CCCN(c3ncnc4c3oc3ccccc34)C2)c1 (stereo not drawn)	-0.39 (inactive)	-0.94
CCCCCC(=O)CC[C@H]1[C@H](O)CC(=O)[C@@H]1C/C=C\CCCC(=O)O	0.71 (inactive)	1.09
COc1ccc(C2N=C(Nc3ccc(C(C)C)cc3)Nc3nc(C)cc(=O)n32)cc1OC (stereo not drawn)	0.3 (inactive)	-0.84
Cc1nc(N2CCCC2)ncc1C(=O)N1CCCCC1	0.92 (inactive)	-0.25
Cc1cccc(-c2nn3c(=O)cc(CN4CCN(C(=O)c5cccc(Br)c5)CC4)nc3s2)c1	0.88 (inactive)	0.71
COc1cccc(NC(=O)c2ccc(-n3nc(N4CCCC4)ccc3=O)cc2)c1	-0.3 (inactive)	-0.77
CNC(=O)c1ccc(NC(=O)N2CCCCc3ccccc32)cc1	0.76 (inactive)	-0.19
COC(=O)C1=CN(C)S(=O)(=O)N=C1C	1.05 (inactive)	0.71
COc1ccc(CSc2nccc3c2ccn3CC(=O)NCc2ccc3c(c2)OCO3)cc1	1.77 (inactive)	1.27
CCC(=O)Nc1nc2cc(NC(=O)Nc3cccc(Cl)c3)ccc2s1	0 (inactive)	-0.84
O=C(O)C1Nc2ccc(Cl)cc2C2C=CCC12 (stereo not drawn)	1.42 (inactive)	2.01
CC(C)CSc1nn(C)c2nc3c(c(=O)n12)C(C)(C)Cc1ccccc1-3	0.12 (inactive)	-0.98
Cc1cc(C)n(CCc2nc(-c3ccc(Cl)cc3)no2)n1	-0.52 (inactive)	-1.19
CCn1nc(C)c(CCN(C)C(=O)NCC2CCCO2)c1C (stereo not drawn)	-1.05 (inactive)	-1.68
CCCCC/C=C\CC1OC1CCCCCCCC(=O)O (stereo not drawn)	-3.37 (active)	-3.13
CCN(CC)C(=O)CSc1nnc2c3ccccc3nc(-c3ccccc3)n12	2.11 (inactive)	1.21
Brc1ccc(-c2nn[nH]n2)cc1	-1.32 (inactive)	-1.04
O=S(=O)(Nc1ccc(F)cc1)c1cc(-c2noc(C3CC3)n2)cs1	0.08 (inactive)	-0.4

SMILES	z-score (stronger effect = lower value)	z-score [1]
Cc1ccc(-c2noc(CCn3nc(-c4ccc5c(c4)OCO5)ccc3=O)n2)cc1	1.77 (inactive)	1.44
COC(=O)CC1=CC(=O)N(CC(=O)Nc2ccc(C)cc2Br)c2ccccc2N1	0.27 (inactive)	0.25
O=C(NCCc1cnc[nH]1)c1ccc(Cn2c(SCc3ccc(F)cc3)nc3cccnc32)cc1	-0.7 (inactive)	-0.94
CCOc1ccc(N2CCCCn3c2nc2c3c(=O)n(CCC(C)C)c(=O)n2C)cc1	-0.58 (inactive)	0.29
Cn1c(=O)c2[nH]c(-c3ccncc3)nc2n(C)c1=O	-1.62 (inactive)	-1.51
COc1ccc(NC(=O)N2CCN(C)c3ncccc32)cc1	-0.52 (inactive)	-1.12
CCN1CCN(C(=O)c2cc(C)n(CCN3CCCC3)c2C)CC1	-1.12 (inactive)	-1.13
CCN(CCCNC(=O)c1cccn2c(=O)c3ccccc3nc12)c1cccc(C)c1	1.29 (inactive)	1.6
CCC(C(=O)Nc1ccccc1OC)n1nc(-c2ccccc2)ccc1=O (stereo not drawn)	0.41 (inactive)	-0.44
COc1cc(C2OC(c3ccccc3)=NN2C(C)=O)ccc1O (stereo not drawn)	-1.46 (inactive)	-1.53
CCCCCCCC/C=C\CCCCCCCC(=O)OC[C@H](CO)OC(C)=O	0.47 (inactive)	0.34
COc1cccc(C2Nc3ccc(Cl)cc3[C@H]3OCCC[C@@H]23)c1OC (stereo partly drawn)	1.2 (inactive)	2.03
CC(C)n1cnc(S(=O)(=O)N2CCC(C(=O)N3CCCC3)CC2)c1	0.57 (inactive)	-0.23
Cc1ccc(OCc2nc3c4ccccc4ncn3n2)cc1	0.29 (inactive)	0.48
O=C(CC1CCCC1)N1CCN=C1N1CCCC1	-1.26 (inactive)	-0.58
CCOC(=O)c1cnc2c(-c3ccccc3)c(COc3ccccc3)nn2c1N	-0.05 (inactive)	-0.12
Cc1sc2cc(C(=O)NCCN3CCN(C)CC3)[nH]c2c1CN1CCCCC1	-0.21 (active)	-4.45
CN(CCCNC(=O)c1c2c(nc3ccccc13)C(=O)N(C1CCCCC1)C2)c1ccccc1	-0.07 (inactive)	-1.59
COc1ccc(-c2noc(-c3ccc[nH]c3=O)n2)cc1OC	1.32 (inactive)	1.18
O=C1CN(Cc2ccccc2Cl)S(=O)(=O)c2ccccc2N1Cc1cccc(F)c1	0.04 (inactive)	0.04
Cc1cn(C)c(CC(=O)NC2CCN(Cc3ccccc3)CC2)c1C(=O)O	-0.86 (inactive)	0.19
Cc1ccc(C)c(Cn2cccc(S(=O)(=O)N3CCCC3)c2=O)c1	1.03 (inactive)	0.96
Cc1nc(N2CCC(C(=O)N3CCOCC3)CC2)c2c(C)c(C)oc2n1	-0.5 (inactive)	-0.48
CCOC(=O)c1cnc(SC(CC)C(=O)Nc2ccc(Br)cc2)nc1N (stereo not drawn)	0.81 (inactive)	0.87
O=C(NC1CCCc2ccccc21)c1ccc(-c2cc(N3CCOCC3)ncn2)cc1 (stereo not drawn)	0.49 (inactive)	-1.29
